This passage reports inhibition results from PubChem BioAssay AID778 (Sanford-Burnham Center for Chemical Genomics, 2007).

Among all 96,000 compounds or so, about 20,000 (21%) were called active. Not all results are given here. Unmarked numbers belong to inactive results.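 Rule for the calls: active = CYP2C19 inhibition above a set limit at 5 µM in the primary screen (cut at about 50% in these data); inactive = the rest.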

Sequence of Cytochrome P450 2C19 (Homo sapiens) (P33261 whole entry, looked up): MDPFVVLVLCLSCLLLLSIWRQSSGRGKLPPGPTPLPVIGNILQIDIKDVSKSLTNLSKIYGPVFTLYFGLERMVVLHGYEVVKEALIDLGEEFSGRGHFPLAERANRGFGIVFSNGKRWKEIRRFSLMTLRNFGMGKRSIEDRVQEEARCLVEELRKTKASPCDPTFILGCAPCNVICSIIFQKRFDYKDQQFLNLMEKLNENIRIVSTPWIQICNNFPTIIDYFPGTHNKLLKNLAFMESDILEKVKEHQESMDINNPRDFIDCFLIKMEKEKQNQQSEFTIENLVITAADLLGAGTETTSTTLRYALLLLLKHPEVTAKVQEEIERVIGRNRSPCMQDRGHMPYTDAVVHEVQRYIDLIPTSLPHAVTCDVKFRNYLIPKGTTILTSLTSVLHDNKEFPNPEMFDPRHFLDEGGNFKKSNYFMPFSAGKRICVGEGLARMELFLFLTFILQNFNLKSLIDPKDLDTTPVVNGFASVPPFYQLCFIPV

This assay concerns the target Cytochrome P450 2C19 (Homo sapiens) (UniProt P33261). The assay is described as follows: blockers of cytochrome P450 2C19 activity – biochemical, luminescence, ADME assay, primary screen (AID 778).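 Note: plate controls were negative control wells for no effect and 2.5 mM tranylcypromine positive control for full effect.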 The note with it: CYP2C19 Supersomes, luciferin-H EGE luminescence, 30 min; at 5 µM; active compounds read high.
In general, inhibition refers to the change of the read-out against control, counted positive when it falls. Take `O=c1[nH]c2ccccc2n2c(-c3ccccc3)nnc12`: the inhibition is 32.6%.

Turning to `O=C(CN1CCN(c2ccccn2)CC1)NCc1cccs1`, the inhibition was 34.7%.

For `COCCCn1c(SCc2cccc(OC)c2)nc2cc(OC)c(OC)cc2c1=N`, the inhibition was 53.4% (active).

Consider `O=C(c1cccs1)N1CCCC(c2nc(-c3ccc(F)cc3)no2)C1` (configuration not stated), for which the inhibition is 64% (active).

Turning to `Cc1ccc(-c2csc(-c3c[nH]c4ccccc34)n2)cc1`, the inhibition is -2.4%.

As for `CCOC(=O)CC1C(=O)NCCN1C(=O)COc1ccc(Br)cc1C` (configuration not stated), the inhibition is 15.5%.

On to `O=C(NCc1ccco1)c1cc2sccc2n1Cc1ccc(F)cc1`, for which the inhibition was 32.8%.

`CCCCCN1CC(O)=C(c2nc(-c3ccc(Cl)cc3)cs2)C1=N`: the inhibition is 7.1%.

Consider `Cc1ccc(C(=O)N(CN2CCCC2=O)c2ccc(F)cc2)cc1`, for which the inhibition is -14.3%.

As to `CCc1ccc(Nc2ncc3c(n2)CC(c2ccco2)CC3=O)cc1` (configuration not stated), the inhibition is 1%.

In the case of `Cc1cc(Cl)ccc1N1C(=O)CC(SCCC(=O)O)C1=O` (configuration not stated), the inhibition was 7.1%.

In the case of `CC12CN3CC(C)(CN(C1)C3c1ccc(Cl)cc1Cl)C2=O` (configuration not stated), the inhibition is 20.4%.

Take `Cc1cccn2c(=O)c3cc(C(=O)N4COCC4(C)C)n(C)c3nc12`: the inhibition was 0.5%.

For the compound `CN(C(=O)COc1nnc(-c2cccs2)c(-c2cccs2)n1)c1ccccc1`, the inhibition is 75.5% (active).

On to `CCOC(=O)C1=C(C)N=c2s/c(=C\C(=O)OC)c(=O)n2C1c1ccc(OC)cc1` (configuration not stated), for which the inhibition was 67.5% (active).

For `Cc1cccc(C)c1NC(=O)CCCSc1nnc(-c2ccco2)n1-c1ccccc1`, the inhibition was 23.1%.

Regarding `CCN1CCCC1Cn1cnc2c([nH]c3cc(OC)ccc32)c1=O` (configuration not stated), the inhibition was -3.7%.

On to `CC1=NN(C(C)C)C(=O)C1`, for which the inhibition was -6.9%.

For the compound `CCOC(=O)c1c(NC(C)=O)sc2c(O)c(Br)ccc12`, the inhibition is 3.8%.

On to `COc1cccc(OC)c1C(=O)Nc1ccc(N2CCCCC2)cc1`, for which the inhibition is -3.6%.

`O=C(CCN1C(=O)c2ccccc2C1=O)NCCN1CCOCC1`: the inhibition is -17.4%.

Regarding `CCC(C)(C)n1nnnc1C(c1cccs1)N1CCN(c2nc3ccccc3s2)CC1` (configuration not stated), the inhibition is 49.9%.

Take `O=C(NC12CC3CC(CC(C3)C1)C2)N1CCCC(CO)C1` (configuration not stated): the inhibition is 6.5%.

Take `Cc1ccc(C(c2nnnn2CS(=O)(=O)c2ccc(C)cc2)N2CCC(C(N)=O)CC2)cc1` (configuration not stated): the inhibition is 0.4%.

For the compound `Cn1c(=NC(=O)CSCC(=O)N2CCCCC2)sc2ccccc21`, the inhibition is 73.6% (active).

As for `COc1ccc(COC(=O)c2n[nH]c3ccccc23)cc1F`, the inhibition was 57.1% (active).

With `O=C(Nc1cc2c3c(c1)C1CCCC1CN3CC1CCCC21)c1ccc([N+](=O)[O-])cc1` (configuration not stated), the inhibition was 28.2%.

As for `CC1=CC(C)(C)N(C(=O)CSc2nnc(-c3ccccc3)o2)c2ccc(C)cc21`, the inhibition is 25.2%.

As to `OC(c1ccccc1)c1nccn1Cc1ccccc1` (configuration not stated), the inhibition was 81.9% (active).

Turning to `O=C(CCN1C(=O)c2ccccc2C1=O)Nc1cccc(F)c1`, the inhibition was 78% (active).

For the compound `COc1cc(OC)cc(C(=O)Nc2ccc(-c3nc4ccccc4o3)c(O)c2)c1`, the inhibition was 22.3%.

With `Cc1occc1C(=O)Nc1nnc(C2CCCCC2)s1`, the inhibition is -3.5%.

With `CC(C)Cc1cc(C(=O)Nc2cc(Br)ccc2O)no1`, the inhibition was -2.9%.

As to `CCCCCn1c(SCCC(C)C)nc2c1c(=O)[nH]c(=O)n2C`, the inhibition was 8.6%.

As for `Cn1c(COc2ccc(Cl)cc2)nc2ccccc2c1=O`, the inhibition was 62.8% (active).

On to `COc1ncnc2c1N=C1CC(C)(C)CC(N)=C1S2`, for which the inhibition is 4.5%.

For the compound `CCCN1CCN(C(=O)Cn2ncc3ccccc32)CC1`, the inhibition is 12.6%.

For `Cc1ccc(C)c(NC(=O)CSc2nnc(Cc3cccn3C)n2-c2ccc(F)cc2)c1`, the inhibition is 15.6%.

Consider `Cn1c(=NC(=O)c2cnccn2)sc2ccccc21`, for which the inhibition was -2.4%.

Regarding `Cc1ccc(S(=O)(=O)C2(S(=O)(=O)c3ccc(C)cc3)CCCC2)cc1`, the inhibition is 83.3% (active).

Regarding `CSc1nc(N)c(C#N)c(-c2ccccc2Cl)c1C#N`, the inhibition was -13.6%.

With `CC(=O)c1cc(-c2ccccc2)[nH]c1N1CCCC1`, the inhibition was 10.4%.

As to `COc1ccc(Br)cc1CN1CCN(C(=O)c2cccc(OC)c2OC)CC1`, the inhibition is 74% (active).

With `CCNC(=S)Nc1cccc(Cl)c1C`, the inhibition was 48%.

Turning to `CCN(Cc1cc2cc(C)ccc2[nH]c1=O)S(=O)(=O)c1ccccc1`, the inhibition is 31.8%.

With `Cc1cccc2cc(CN(Cc3ccc4c(c3)OCO4)Cc3nnnn3C3CCCC3)c(=O)[nH]c12`, the inhibition is 33.8%.

With `CCCC(NS(=O)(=O)c1ccc(OC)cc1)C(=O)O` (configuration not stated), the inhibition was -12.7%.

Consider `O=C(Nc1ccc(F)c(Cl)c1)C1CCN(S(=O)(=O)c2cccnc2)CC1`, for which the inhibition is 41.7%.

In the case of `COc1ccc(S(=O)(=O)NC(CC(=O)NCc2ccccc2OC)c2ccco2)cc1` (configuration not stated), the inhibition is 38.2%.

For `O=C(c1cccc(N2CCCC2=O)c1)N1CCOCC1`, the inhibition is -8.7%.

For the compound `CCc1ccccc1NC1c2ccccc2C(=O)N1c1cccnc1` (configuration not stated), the inhibition was 81.5% (active).

Turning to `CN(CCCNC(=O)CN1C(=O)CC(C)(C)S(=O)(=O)c2ccccc21)C1CCCCC1`, the inhibition was 9.9%.

`COc1ccc(CCN=C2SCC(=O)N2C)cc1OC`: the inhibition was 88.2% (active).

For the compound `CCCc1cc(-c2n[nH]c(=S)n2Cc2ccccc2)cs1`, the inhibition was 5.4%.

In the case of `COC(=O)c1ccc(C2CC(=O)Nc3cc(OC)c(OC)cc32)cc1` (configuration not stated), the inhibition was 36.1%.

With `O=C(Nc1c(C(=O)N2CCCCC2)cnn1-c1ccccc1)c1ccco1`, the inhibition was -7.8%.

For the compound `Cc1cc(=O)n2nc(N3CCCC(C(=O)NCCC4=CCCCC4)C3)sc2n1` (configuration not stated), the inhibition is 35.1%.

Take `CCOC(=O)CCc1c(C)c2ccc(OCc3nn[nH]n3)c(C)c2oc1=O`: the inhibition was 0%.

Consider `CC(C)(CCl)C(=O)Nc1ccc(Sc2ccc(F)cc2)cc1`, for which the inhibition was -1.4%.

For `O=C(NCCc1ccccc1)c1ccc(NC2=NC3CS(=O)(=O)CC3S2)cc1` (configuration not stated), the inhibition is 5%.

On to `O=C(/C=C/Nc1ccccc1)c1cnc(-c2ccccc2)s1`, for which the inhibition is 0.3%.

In the case of `COc1ccccc1NC(=O)COc1ccc(C(=O)OCC(=O)N(C(C)C)C(C)C)cc1OC`, the inhibition is 56.4% (active).
